Source: PubChem (National Center for Advancing Translational Sciences (NCATS))
KDM5B inhibitor: KDM5B demethylase inhibition; Q9UGL1; KDM5B demethylase, FDH-coupled NADH fluorescence (FDH is formaldehyde dehydrogenase); Potency, µM (doses to about 57.7 µM), usual class: inhibitors; 220,000 compounds, 2.6% hits; further: nearly all actives have a fitted effect of over 70% in size
Target sequence (Q9UGL1 whole entry, looked up): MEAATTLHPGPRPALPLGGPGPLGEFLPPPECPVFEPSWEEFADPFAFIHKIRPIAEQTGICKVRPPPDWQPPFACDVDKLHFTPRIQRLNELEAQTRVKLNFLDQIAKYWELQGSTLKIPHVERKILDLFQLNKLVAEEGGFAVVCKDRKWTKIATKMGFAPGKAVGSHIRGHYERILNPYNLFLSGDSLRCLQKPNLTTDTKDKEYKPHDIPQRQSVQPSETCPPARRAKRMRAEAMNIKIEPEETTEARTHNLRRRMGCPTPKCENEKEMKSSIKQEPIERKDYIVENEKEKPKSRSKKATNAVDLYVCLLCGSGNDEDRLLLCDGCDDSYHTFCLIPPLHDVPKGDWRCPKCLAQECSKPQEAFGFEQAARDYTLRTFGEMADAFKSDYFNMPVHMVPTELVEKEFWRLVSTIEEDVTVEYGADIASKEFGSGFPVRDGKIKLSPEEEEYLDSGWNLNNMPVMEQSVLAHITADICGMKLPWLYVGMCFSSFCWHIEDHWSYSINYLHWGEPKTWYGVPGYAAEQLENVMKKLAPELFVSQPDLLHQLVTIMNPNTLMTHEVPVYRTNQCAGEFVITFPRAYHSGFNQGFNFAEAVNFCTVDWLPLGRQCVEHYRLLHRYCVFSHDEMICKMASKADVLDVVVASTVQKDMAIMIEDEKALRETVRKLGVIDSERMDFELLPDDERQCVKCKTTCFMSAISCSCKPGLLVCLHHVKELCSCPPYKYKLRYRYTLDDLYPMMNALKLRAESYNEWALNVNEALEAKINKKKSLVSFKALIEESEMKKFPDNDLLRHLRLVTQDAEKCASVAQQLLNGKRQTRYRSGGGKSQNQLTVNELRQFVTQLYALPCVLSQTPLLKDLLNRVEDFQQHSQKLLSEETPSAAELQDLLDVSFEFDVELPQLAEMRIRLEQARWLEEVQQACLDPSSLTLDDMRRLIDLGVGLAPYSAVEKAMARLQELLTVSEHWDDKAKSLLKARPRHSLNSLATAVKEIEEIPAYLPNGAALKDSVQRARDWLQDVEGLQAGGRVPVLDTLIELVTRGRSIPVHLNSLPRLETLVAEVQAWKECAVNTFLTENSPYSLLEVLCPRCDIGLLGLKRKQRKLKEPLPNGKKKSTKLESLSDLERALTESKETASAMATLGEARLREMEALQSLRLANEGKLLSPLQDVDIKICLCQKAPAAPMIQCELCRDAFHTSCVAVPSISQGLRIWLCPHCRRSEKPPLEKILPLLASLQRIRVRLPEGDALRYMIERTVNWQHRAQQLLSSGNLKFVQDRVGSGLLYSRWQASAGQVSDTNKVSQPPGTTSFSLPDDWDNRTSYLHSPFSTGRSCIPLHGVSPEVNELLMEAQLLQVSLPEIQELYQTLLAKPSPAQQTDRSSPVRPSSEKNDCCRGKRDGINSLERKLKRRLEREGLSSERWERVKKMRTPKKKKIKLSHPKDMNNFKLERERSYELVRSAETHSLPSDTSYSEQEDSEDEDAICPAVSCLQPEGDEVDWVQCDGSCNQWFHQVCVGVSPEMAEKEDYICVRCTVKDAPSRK
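Compound dilutions met 200 nM (final) KDM5BΔAP for 10 min at room temperature before substrate addition. The substrate mix held 12.5 µM H3K4me3 with cofactors 25 µM α-ketoglutarate and 50 µM Fe²⁺. NADH signal gain over 30 min defined activity.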
HEK293 viab: reduces viability of HEK-293 SNCA reporter cells | HEK-293-SNCA-luc viability, GF-AFC fluorescence, 24 h | Potency, µM (doses to about 57.1 µM), hits mostly cytotoxic | 150,000 compounds, 0.12% hits | AID 1671193; further: nearly all actives have a fitted effect of over 30% in size
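Cytotoxicity counterscreen: after 24 h compound treatment of genome-edited SNCA-luciferase HEK-293 cells, live-cell protease substrate GF-AFC read by fluorescence after 30 min; activity scaled between DMSO (0%) and medium-only (-100%), curves Hill-fitted.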
IP6K1 inh: IP6K1 kinase inhibition; Q92551; IP6K1 kinase, ADP-Glo luminescence, 2 h; hits give low values; activity change, % (series mostly up to about 58 µM); 140,000 compounds, 0.81% hits; in the data active means activity change below about -25%
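ADP-Glo luminescence measures ADP made by human IP6K1 during a 2 h RT reaction with ATP/IP6 (mix at 1.3 mM/130 uM); top library doses 57.5 and 19.1 uM final.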
SNCA expr inh: SNCA gene expression inhibition; HEK-293 SNCA-luciferase knock-in, luminescence, 24 h; Potency, µM (highest dose often 57.2 µM), hits mostly inhibitors; 140,000 compounds, 0.17% hits; further: nearly all actives have a fitted effect of over 45% in size
Numbers stand for hits; – = inactive; ? = inconclusive; · = not tested or not shown. The list is not random: actives were taken first. Their share in the collection is about 2.8%. Unless noted, the call rests on the fitted dose curve; in most records, active means well fitted curve in the direction sought with a large enough effect; inconclusive means small, poorly fitted or top-dose-only effect, or another doubt; inactive means no such curve, though single readings can be large; an effect the other way counts as inactive or inconclusive.

SMILES	KDM5B inhibitor	HEK293 viab	IP6K1 inh	SNCA expr inh
COCCCNC(=O)c1cc(C2CC2)nc2c1c(C1CCCN1)nn2-c1ccccc1 (configuration not stated)	–	–	–	?
CCOC(=O)Cn1c(=O)oc2cc(S(=O)(=O)N3CCN(c4cccc(Cl)c4)CC3)ccc21	–	–	–	–
O=C(Cn1nc2c(cc1=O)CCCCC2)NC1CCCc2c1[nH]c1ccccc21 (configuration not stated)	28.2µM	–	–	–
CC(C)n1c(CNC(=O)C[C@H]2NC(=O)c3ccccc3NC2=O)nc2ccccc21	28.2µM	–	–	–
COc1ccccc1-c1[nH]nc2ncc(C(=O)NCc3ccccc3)nc12	32µM	–	–	–
Cc1noc(C)c1-c1cc2cc(C(C)C)oc2c(-c2cccnc2)n1	31.6µM	–	–	–
C=CCOC(=O)C1=C(C)N=C2SC=C(CC(=O)N3CCCC3)N2C1c1ccccc1Cl (configuration not stated)	28.2µM	–	–	–
COc1ccc(C(=O)NC2CCN(c3cc(-c4cccs4)[nH]n3)CC2)c(C)c1	?	–	–	–
COCCNC(=O)Cn1nc(C)c2sc(-c3ccccc3)nc2c1=O	28µM	–	–	–
Cc1ccc(C)c(N2CCN(c3nc4ccccc4c(=O)n3-c3ccccc3)CC2)c1	?	–	–	2.51µM
COc1ccc(N2CCN(C(=O)c3nc(SC)ncc3Cl)CC2)cc1	–	–	–	–
Cc1ccc(-c2ccc3nnc(CNC(=O)c4cccc(C#N)c4)n3n2)cc1	11µM	–	–	–
Cn1nccc1C(=O)NCC1COc2ncncc2C(=O)N1Cc1ccccc1 (configuration not stated)	?	–	–	–
CCC(O)c1cc2n(n1)CCN(C(=O)c1ccc(-c3ccccc3)n1C)C2 (configuration not stated)	–	–	–	–
CC(=O)Nc1ccc(S(=O)(=O)N2C[C@@H]3C[C@H](C2)c2ccc(-c4ccc5ccccc5c4)c(=O)n2C3)cc1	25.1µM	–	–	–
Cc1noc(C)c1-c1cc2c(cc(C)n2C)c(-c2cccnc2)n1	35.5µM	–	–	–
Cc1cc(C2CCC2)nc(N2CCN(C)C3(CCNC(=O)CC3)C2)n1 (configuration not stated)	–	–	–	–
CCN(Cc1ccncc1)C(=O)c1cc(-c2cnn(CC)c2)nc2cc(C)ccc12	28µM	–	–	–
O=S(=O)(c1ccccc1)c1nc(-c2cccs2)oc1N1CCOCC1	–	·	·	·
O=C1CC(c2noc(-c3ccoc3)n2)CN1C1CCCCC1 (configuration not stated)	–	–	–	–
COCCNC(=O)c1cc(-c2cnn(Cc3ccccc3)c2)cc2ncn(C)c12	35.5µM	–	–	–
O=C(Nc1ccc2c(c1)CCC2)C(Cc1ccccc1)n1cnnn1 (configuration not stated)	–	·	·	·
O=C(CC1(O)C(=O)Nc2ccccc21)c1ccc(OC(F)F)cc1 (configuration not stated)	–	·	·	·
CC(C)C[C@@H]1N[C@H](C(=O)O)Cc2cn(CC3CCC3)c3cccc1c23	32µM	–	–	–
Fc1cc(F)cc(Cc2nc3nccc(-c4cccs4)n3n2)c1	25µM	–	–	–
SMILES	KDM5B inhibitor	HEK293 viab	IP6K1 inh	SNCA expr inh
c1ccc(-c2cc3c(ccn3Cc3ccncc3)c(N3CCOCC3)n2)cc1	7.9µM	–	–	?
O=C(c1cc(-c2ccccc2F)cc2c1OCCN2Cc1cccnc1)N1CCCC1	?	?	–	–
COc1ccc(C(=O)/C=C/c2ccc(SC)cc2)cc1	–	·	·	·
COc1ccc(NC(=O)C2CCCN(S(=O)(=O)c3c(C)n[nH]c3C)C2)cc1OC (configuration not stated)	–	–	–	–
CC1(C(=O)N2CCN(c3ccccn3)CC2)CCc2cnc(NCc3ccccc3)nc21 (configuration not stated)	?	–	–	?
O=C1C(c2ccccc2)CC2(CCN(Cc3ncccn3)CC2)CN1C1CC1 (configuration not stated)	–	–	–	–
Nc1cccc(C(=O)NCC2CCN(Cc3cc(F)cc(F)c3)C2)c1 (configuration not stated)	28.2µM	–	–	–
CN(CC1(C)CCOCC1)C(=O)c1ccc2c(c1)OCO2	–	–	–	–
CCCN1CCN(CCNC(=O)c2cn3ccnc(-c4ccc(OC)cc4)c3n2)CC1	20µM	–	–	–
CSc1cccc(NC(=O)N2C[C@H](c3nc(-c4ccncc4)no3)[C@@H](C)C2)c1	–	–	–	–
c1ccc(CN2CCNc3cnc(Nc4ccc(N5CCOCC5)cc4)cc3C2)cc1	?	?	–	?
O=C(Nc1cc2ccc(O)cc2oc1=O)c1ccc(F)cc1	–	–	–	2µM
CN(C)C[C@@H]1CN(c2ncccn2)C[C@H]1NC(=O)COc1ccc(Cl)cc1	28µM	–	–	–
c1cncc(-c2nc3ncccc3[nH]2)c1	35.5µM	–	–	–
COCCNC(=O)c1ccc2c(c1)N(C)C(CC(=O)Nc1ccccc1)CO2 (configuration not stated)	32µM	–	–	–
Nc1ncc(C(=O)N2CCCC3(CCOC3)C2)c(-c2ccccc2)n1 (configuration not stated)	?	–	–	–
Cc1nc(N2CCC(NCCc3cccnc3)CC2)c2ccsc2n1	–	–	–	–
COc1ccc(-c2cc(C(=O)NCc3cnn(C)c3)c3c(c2)N(C)CCO3)cc1	35.5µM	–	–	?
Cn1cc(CNc2ccc(-c3nc(CCCc4ccccc4)no3)cn2)cn1	31.6µM	–	–	–
CCCNC(=O)N1CC[C@@H](CC(=O)O)[C@@H](CC2=NCCc3cc(OC)ccc32)C1	?	–	–	–
Cc1cn2nc(C(=O)Nc3ccc4c(c3)OCCO4)cc2c(N2CCCC2)n1	25µM	–	–	–
O=C([C@@H]1C[C@H](Oc2ccccc2)CN1C(=O)c1cccs1)N1CCOCC1	–	–	–	–
Cc1noc(C)c1-c1cc2cc(CN(C)C)oc2c(NCc2cccnc2)n1	–	–	–	–
O=C(NC1CC1)c1ccccc1OC1CN(Cc2ccsc2)C1	–	–	–	–
CN(c1ccccc1)c1ccc2nnc(-c3cc(C(=O)NCC4CCCO4)ccn3)n2n1 (configuration not stated)	–	–	–	–
SMILES	KDM5B inhibitor	HEK293 viab	IP6K1 inh	SNCA expr inh
O=C(CCc1ncc(-c2ccccc2F)o1)Nc1ccccc1Cl	–	·	·	·
CCN(CC)C(=O)[C@@H]1[C@H](c2cc(OC)c(OC)c(OC)c2)c2cc3c(cc2[C@H](O)[C@H]1CO)OCO3	–	–	–	–
COc1ccc(Cl)cc1C(=O)NCc1nnc2ccc(-c3ccc(Cl)cc3)nn12	–	–	–	–
Cc1ccc(CN2CCC(CNc3nccc(-c4ccccn4)n3)CC2)o1	28µM	–	–	–
Cc1ccc(C(=O)NCc2nnc3cc(-c4nc(C5CC5)no4)ccn23)cc1	?	–	–	–
CC(C)C(=O)Nc1ccc(C2(C(=O)N3CCN(c4ccccn4)CC3)CCCCC2)cc1	22µM	–	–	–
COCCNC(=O)C1(C)CN(Cc2ccccc2)Cc2ccc(Nc3ccccc3)nc21 (configuration not stated)	32µM	–	–	–
